From PubChem BioAssay (NCI)
Compounds without any hit were thinned out: in the full panel of roughly 83,000, 20% have a hit.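 Interpretation: 100, growth as untreated; towards 0, rising growth inhibition; 0, no net growth; 0 to -100, cell death. Compounds scoring below 10 were considered active.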 The source made the active and inactive calls.

Assays:
Experiment in all cases: NCI-60 one-dose screen, 48 h (100 = growth as untreated, 0 = no growth, -100 = all killed)
Details in all cases: 10 µM unless noted
SR leukemia = system: SR leukemia
RPMI-8226 leukemia = system: RPMI-8226 leukemia
OVCAR-8 ovarian = system: OVCAR-8 ovarian
OVCAR-5 ovarian = system: OVCAR-5 ovarian
OVCAR-4 ovarian = system: OVCAR-4 ovarian
SK-OV-3 ovarian = system: SK-OV-3 ovarian
IGROV1 ovarian = system: IGROV1 ovarian
OVCAR-3 ovarian = system: OVCAR-3 ovarian
HS 578T breast = system: HS 578T breast
NCI/ADR-RES ovarian = system: NCI/ADR-RES ovarian

Measured: growth

O=C(NCCCl)Nc1ncccc1OCc1ccccc1
inactive: SR leukemia 78% | RPMI-8226 leukemia 99.4% | OVCAR-8 ovarian 104% | OVCAR-5 ovarian 90.9% | OVCAR-4 ovarian 96.8% | SK-OV-3 ovarian 114% | IGROV1 ovarian 95.8% | OVCAR-3 ovarian 107% | HS 578T breast 110% | NCI/ADR-RES ovarian 106%

Cc1ccc2c(n1)C(=O)C(Br)=C(C1CCCC1)C2=O
inactive: SR leukemia 31.1% | RPMI-8226 leukemia 55.9% | OVCAR-8 ovarian 96% | OVCAR-5 ovarian 106% | OVCAR-4 ovarian 112% | SK-OV-3 ovarian 88.7% | IGROV1 ovarian 96% | OVCAR-3 ovarian 82.9% | HS 578T breast 93.1% | NCI/ADR-RES ovarian 97.1%

Cc1c2cnccc2c(C)c2c1c1cc(C#N)ccc1n2C
active: SR leukemia 0.777% | RPMI-8226 leukemia -22.9% | OVCAR-8 ovarian 6.24% | OVCAR-5 ovarian -15% | OVCAR-4 ovarian -39.4% | SK-OV-3 ovarian -3.17% | IGROV1 ovarian -11.4% | OVCAR-3 ovarian -7.57% | HS 578T breast -18% | NCI/ADR-RES ovarian -9.81%

COc1ccc(C2CC(c3ccc(Nc4nc(Nc5ccccc5)nc(Nc5ccccc5)n4)cc3)=NN2C(C)=O)cc1 (stereo not given)
inactive: SR leukemia 88.2% | RPMI-8226 leukemia 73.7% | OVCAR-8 ovarian 83% | OVCAR-5 ovarian 104% | OVCAR-4 ovarian 89.7% | SK-OV-3 ovarian 124% | IGROV1 ovarian 118% | OVCAR-3 ovarian 91.4% | HS 578T breast 102% | NCI/ADR-RES ovarian 89.7%

CCN(CC)CCn1c2ccc(OC)cc2c2sc3cc(OC)ccc3c(=O)c21
inactive: RPMI-8226 leukemia 11.8% | OVCAR-8 ovarian 30% | OVCAR-5 ovarian 37.1% | OVCAR-4 ovarian 37.7% | SK-OV-3 ovarian 56.5% | IGROV1 ovarian 14.5% | OVCAR-3 ovarian 31.5% | HS 578T breast 46.1% | NCI/ADR-RES ovarian 23%
active: SR leukemia 1.43%

CCOC(=O)C1=C(c2ccccc2)N=C2SC=C(c3ccc(Cl)cc3)N2C1c1ccc(Cl)cc1 (stereo not given)
inactive: SR leukemia 75.7% | RPMI-8226 leukemia 65.9% | OVCAR-8 ovarian 78.6% | OVCAR-5 ovarian 96.9% | OVCAR-4 ovarian 48.7% | SK-OV-3 ovarian 86.5% | IGROV1 ovarian 72.3% | OVCAR-3 ovarian 65.8% | HS 578T breast 85.2% | NCI/ADR-RES ovarian 92.3%

O=C(CN1C(=O)S/C(=C\C(Cl)=C\c2ccccc2)C1=O)NCCc1ccc(O)cc1
inactive: OVCAR-8 ovarian 14% | OVCAR-5 ovarian 77.7% | OVCAR-4 ovarian 56.4% | SK-OV-3 ovarian 90.1% | HS 578T breast 36.3% | NCI/ADR-RES ovarian 19.6%
active: SR leukemia 1.71% | RPMI-8226 leukemia 0.0656% | IGROV1 ovarian -12.9% | OVCAR-3 ovarian -14.4%

CCOC(=O)C1=C(c2ccccc2)N=C2SC=C(c3ccc(Cl)cc3)N2C1c1ccc(Br)cc1 (stereo not given)
inactive: SR leukemia 74.2% | RPMI-8226 leukemia 61.8% | OVCAR-8 ovarian 80.3% | OVCAR-5 ovarian 94.9% | OVCAR-4 ovarian 50.5% | SK-OV-3 ovarian 82.5% | IGROV1 ovarian 74.5% | OVCAR-3 ovarian 67.4% | HS 578T breast 77.9% | NCI/ADR-RES ovarian 83%

CCOC(=O)n1ccn(C)c1=S
inactive: SR leukemia 94.2% | RPMI-8226 leukemia 103% | OVCAR-8 ovarian 105% | OVCAR-5 ovarian 102% | OVCAR-4 ovarian 110% | SK-OV-3 ovarian 85.3% | IGROV1 ovarian 110% | OVCAR-3 ovarian 106% | HS 578T breast 132% | NCI/ADR-RES ovarian 107%

CCOC(=O)C/C(=N\Nc1cc(=O)[nH]c2ccc(Br)cc12)C(=O)OCC
inactive: SR leukemia 40.8% | RPMI-8226 leukemia 83.2% | OVCAR-8 ovarian 98.6% | OVCAR-5 ovarian 99.6% | OVCAR-4 ovarian 96.6% | SK-OV-3 ovarian 105% | IGROV1 ovarian 82.6% | OVCAR-3 ovarian 100% | HS 578T breast 92% | NCI/ADR-RES ovarian 93.4%

Nc1nc2ccccc2c2c1S(=O)(=O)c1ccc(Cl)cc1C2=O
inactive: OVCAR-5 ovarian 13.9% | SK-OV-3 ovarian 58.6% | IGROV1 ovarian 27.6% | NCI/ADR-RES ovarian 24.8%
active: SR leukemia 3.3% | RPMI-8226 leukemia -15.1% | OVCAR-8 ovarian 8.43% | OVCAR-4 ovarian 7.52% | OVCAR-3 ovarian -12.5% | HS 578T breast 6.88%

Nc1ncnc2c1C(c1ccccc1)c1ccc3ccccc3c1O2 (stereo not given)
inactive: SR leukemia 55.1% | RPMI-8226 leukemia 80.8% | OVCAR-8 ovarian 79.6% | OVCAR-5 ovarian 99% | OVCAR-4 ovarian 86.5% | SK-OV-3 ovarian 64.7% | IGROV1 ovarian 77.8% | OVCAR-3 ovarian 93.9% | HS 578T breast 93.7% | NCI/ADR-RES ovarian 80.9%

COc1cc2cc(NCc3cccc(Cl)c3)nc(C)c2cc1OC
inactive: SR leukemia 29.6% | OVCAR-8 ovarian 45.3% | OVCAR-5 ovarian 43.7% | OVCAR-4 ovarian 68% | SK-OV-3 ovarian 56.9% | IGROV1 ovarian 24.6% | OVCAR-3 ovarian 60.1% | HS 578T breast 76.3% | NCI/ADR-RES ovarian 42.5%
active: RPMI-8226 leukemia 8.04%

C=CCn1c(SCC(=O)Nc2ccc(C(=O)/C=C/c3ccc(Cl)cc3)cc2)nnc1-c1ccc(Br)cc1
inactive: SR leukemia 70.7% | OVCAR-8 ovarian 57.6% | OVCAR-5 ovarian 98% | OVCAR-4 ovarian 57.6% | SK-OV-3 ovarian 138% | IGROV1 ovarian 87.2% | OVCAR-3 ovarian 85.5% | HS 578T breast 71.9% | NCI/ADR-RES ovarian 74.7%
active: RPMI-8226 leukemia -28.1%

COc1ccc(-c2cc(-c3cc(OC)c(OC)c(OC)c3)c(C#N)c(=O)n2CCCCC(=O)NO)cc1
inactive: SR leukemia 13.3% | RPMI-8226 leukemia 35.9% | OVCAR-8 ovarian 42.4% | OVCAR-5 ovarian 76.6% | OVCAR-4 ovarian 67% | SK-OV-3 ovarian 87.1% | IGROV1 ovarian 60.2% | OVCAR-3 ovarian 62.1% | HS 578T breast 45% | NCI/ADR-RES ovarian 38.8%
